Measured values taken from PubChem BioAssay (NCI).
About 83,000 compounds went through this panel and 20% of them were active in at least one assay; those are over-represented in the sample as a whole.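 A percent growth of 40 corresponds to 60% growth inhibition; 0 means no net growth; -100 means all cells died. Active threshold: below 10.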 Values without a mark were called inactive. Calls of active or inactive are those of the source.

Assays:
Assay in all cases: NCI-60 one-dose screen, 48 h (100 = growth as untreated, 0 = no growth, -100 = all killed)
[1] = system: NCI-H23 lung; settings: 10 µM unless noted
[2] = system: NCI-H226 lung; settings: 10 µM unless noted
[3] = system: NCI-H322M lung; settings: 10 µM unless noted
[4] = system: HOP-62 NSCLC; settings: 10 µM unless noted
[5] = system: NCI-H460 lung; settings: 10 µM unless noted
[6] = system: HOP-92 NSCLC; settings: 10 µM
[7] = system: NCI-H522 lung; settings: 10 µM unless noted
[8] = system: A549/ATCC NSCLC; settings: 10 µM unless noted
[9] = system: 786-0 renal; settings: 10 µM unless noted
[10] = system: COLO 205 colon; settings: 10 µM unless noted
[11] = system: DU-145 prostate; settings: 10 µM unless noted
[12] = system: K-562 leukemia; settings: 10 µM unless noted
[13] = system: MALME-3M melanoma; settings: 10 µM unless noted
[14] = system: MDA-MB-231 breast; settings: 10 µM unless noted
[15] = system: RXF 393 renal; settings: 10 µM unless noted
[16] = system: SF-268 CNS; settings: 10 µM unless noted
[17] = system: SF-295 CNS; settings: 10 µM unless noted
[18] = system: SF-539 CNS; settings: 10 µM unless noted
[19] = system: UACC-257 melanoma; settings: 10 µM unless noted

SMILES | growth [1] | growth [2] | growth [3] | growth [4] | growth [5] | growth [6] | growth [7] | growth [8] | growth [9] | growth [10] | growth [11] | growth [12] | growth [13] | growth [14] | growth [15] | growth [16] | growth [17] | growth [18] | growth [19]
COc1cc(OC)c(/C=C/S(=O)(=O)Cc2ccc(OC)c(NCC(=O)NO)c2)c(OC)c1 | 15.4% | 25.6% | 45.6% | 20.8% | 10.8% | 51.8% | 3.67% (active) | 22.3% | 28.1% | -67.6% (active) | 13.8% | 11.6% | 61.8% | 25.4% | -0.671% (active) | 31.9% | 6.88% (active) | -5.59% (active) | 62.4%
O=C(Nc1ccc(F)c(F)c1)c1cc(-c2ccc(F)cc2F)ccc1O | -9.76% (active) | 3.67% (active) | 3.88% (active) | 19% | 2.98% (active) | -19% (active) | -1.71% (active) | 8.98% (active) | 9.53% (active) | 82.1% | 18.5% | 12.2% | -13.9% (active) | 4.13% (active) | -28.1% (active) | 16.3% | -23.4% (active) | 12.5% | -9.01% (active)
N=c1c2cc(-c3ccccc3)oc2ncn1/N=C/c1ccc(Br)cc1 | 102% | 71.3% | 78.1% | 73.7% | 15.8% | 105% | 91.8% | 44.2% | 59.2% | 98.9% | 50.9% | 80% | 16.3% | 93.4% | 86.6% | 68.9% | 84.2% | 74.2% | 89.8%
CS(=O)(=O)c1ncc(-c2ccccc2)cn1 | 96% | 101% | 91.2% | 100% | 108% | 104% | 86.4% | 94.2% | 109% | 108% | 104% | 93.3% | 104% | 99.8% | 106% | 101% | 107% | 94.4% | 89.7%
Nc1ccccc1NC(=O)c1ccc(NC(=O)C/C=C/c2cccnc2)cn1 | 22.7% | 25.1% | 35.9% | 27.1% | 31.6% | -7.8% (active) | 0.109% (active) | 33.5% | 31.9% | -21.9% (active) | 6.29% (active) | 15.7% | 15.6% | 41.6% | -35.5% (active) | 28.3% | 21.8% | 9.41% (active) | 14.5%
COc1ccc(-c2cc(-c3ccc(Cl)cc3)c(C#N)c(=O)n2Cc2ccc(C(=O)O)cc2)cc1 | 85.9% | 100% | 95.5% | 78.6% | 92.4% | 98.3% | 28.5% | 108% | 108% | 109% | 112% | 54.3% | 52.9% | 95.6% | 72.1% | 67.8% | 68.3% | 69.1% | 83.8%
COc1cc(-c2nc(SCCC(C)C)nc(NNC(=O)c3ccncc3)c2C#N)cc(OC)c1OC | 91.2% | 93% | 64.6% | 63.9% | 105% | 32.9% | 27.9% | 76.5% | 32.3% | 65.9% | 79.1% | 74.6% | 105% | 27.9% | -16.7% (active) | 56% | 65.7% | 71.6% | 94.2%
NC(=O)c1c(NC(=O)c2ccccc2C(F)(F)F)sc2c1CCC(=O)C2 | 4.77% (active) | 37.9% | 105% | 93.4% | 58.4% | -9.74% (active) | -1.13% (active) | 94% | 37.5% | 38.3% | 81.2% | 11.7% | 15% | 16.2% | 41.7% | 24.6% | 73% | 5.83% (active) | 10.6%
